Screening results from PubChem.
VP16 counter – inhibits Gal4-VP16 luciferase reporter, ROR gamma counter-screen. Drosophila S2 Gal4-VP16 UAS-luciferase, luminescence, 20 h. 3.5% of 310,000 active. Potency, µM (series often up to 53.6 µM), without a hit: at the top dose activity, negative = inhibition, most hits filed as inhibitors;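 also: Gal4-VP16 expression switched on by copper sulfate through the metallothionein promoter; nearly all actives have a fitted effect of over 50% in size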
PLK1 PBD block – inhibitors of human PLK1 polo-box domain binding; AID 720504; 2.8% of 360,000 active; Plk1 PBD binding of FITC phosphopeptide, fluorescence polarization; Potency, µM, inactives show max response, negative = inhibition, actives largely listed as inhibitors; P53350; also: series mostly up to about 57 µM; nearly all actives have a fitted effect of over 65% in size
RORgamma inh – ROR gamma (mouse) transcription inhibition; P51450; Drosophila S2 Gal4-RORgamma UAS-luciferase reporter, 20 h; Potency, µM (doses to about 53.6 µM), without a hit: at the highest dose activity change, negative = inhibition, most hits filed as inhibitors; 5.4% of 310,000 active; also: nearly all actives have a fitted effect of over 60% in size
Target sequence (P51450 whole entry, looked up, the tested form may be a part): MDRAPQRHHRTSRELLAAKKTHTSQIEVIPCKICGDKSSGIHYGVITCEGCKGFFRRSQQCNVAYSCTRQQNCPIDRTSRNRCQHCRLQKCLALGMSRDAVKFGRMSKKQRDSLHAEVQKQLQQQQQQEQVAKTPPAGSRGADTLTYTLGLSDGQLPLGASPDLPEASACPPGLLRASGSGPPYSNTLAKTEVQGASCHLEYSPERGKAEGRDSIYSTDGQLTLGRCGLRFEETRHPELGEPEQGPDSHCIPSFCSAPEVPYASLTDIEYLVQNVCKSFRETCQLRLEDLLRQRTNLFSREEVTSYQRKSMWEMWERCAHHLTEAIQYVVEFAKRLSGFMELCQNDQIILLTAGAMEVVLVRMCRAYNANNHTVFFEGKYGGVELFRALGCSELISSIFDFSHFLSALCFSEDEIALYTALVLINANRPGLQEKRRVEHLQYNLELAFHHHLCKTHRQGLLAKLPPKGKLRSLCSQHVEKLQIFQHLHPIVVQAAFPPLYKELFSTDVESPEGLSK
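Luciferase reporter read in Schneider cells carrying Gal4-RORγ (mouse) and UAS-Photinus luciferase; cells given compound 1 h before 700 uM copper sulfate induction, then incubated 20 h at ambient temperature.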
Sfp inh – inhibitors of Bacillus subtilis Sfp phosphopantetheinyl transferase. Q9F4F7. Biochemical Sfp PPTase activity, qHTS. Potency, µM, for the others: largest response in the series, negative = inhibition, most hits filed as inhibitors. 3.5% of 310,000 active. AID 1490;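 also: the enzyme is Sfp with the accession as filed and its product quenches rhodamine fluorescence; 0% = enzyme reaction without inhibitor and -100% = no enzyme wells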
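With Hepes-Na pH 7.6 buffer containing 10 mM MgCl2, Sfp (15 nM) modified BHQ-2-YbbR (12.5 uM) using rhodamine-CoA (5 uM). Two reads 30 minutes apart at 525/598 nm yielded each well's rate.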
ALDH1A1 inh – blocks purified human ALDH1A1 activity; Potency, µM (series often up to 75.3 µM), inactives show at the highest dose activity, negative = inhibition, hits mostly inhibitors; P00352; 7.3% of 220,000 active; Purified ALDH1A1, NADH fluorescence, propionaldehyde substrate; AID 1030; active = well fitted inhibition curve with a large enough effect, not every such curve was filed as active; inconclusive = small, poorly fitted or top-dose-only effect, or another doubt; inactive = no such curve, though single readings can be large or run the other way;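 also: plate controls were no enzyme wells and a reference inhibitor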
Numbers without * were called inactive; [ ] = another dose, or the depositor's remark. Sampled rows, rich in hits. Any-hit rate of the full collection: about 12%. Unless noted, calls follow the shape of the dose curve; as a rule, active = well fitted curve in the direction sought with a large enough effect; inconclusive = small, poorly fitted or top-dose-only effect, or another doubt; inactive = no such curve, though single readings can be large; an effect the other way counts as inactive or inconclusive. Unless noted, % is scaled to controls: 0 for no effect and ±100 for the full control effect; potency is read from the fitted curve at half-maximal effect.

Screening Cc1cccc(NC(=O)CCc2ccc(S(=O)(=O)NC3CCCCC3)cc2)c1 returned VP16 counter 6%, PLK1 PBD block inconclusive, RORgamma inh 23%, Sfp inh 1% and ALDH1A1 inh -5%.
COCCCN1C(=O)c2ccc(C(=O)Nc3cccc(OC)c3)cc2C1=O was read as VP16 counter 10%, PLK1 PBD block -22%, RORgamma inh 3%, Sfp inh 17% and ALDH1A1 inh 1.6µM*.
Screening CCOC(=O)C1(Cc2ccc(Cl)cc2)CCN(C(=O)c2sc(C)nc2C)CC1 returned VP16 counter -17%, PLK1 PBD block -4%, RORgamma inh inconclusive, Sfp inh 14% and ALDH1A1 inh 35µM*.
For S=C(NCc1ccncc1)Nc1ccc(Cl)cc1 the results were VP16 counter 0%, PLK1 PBD block -1%, RORgamma inh inconclusive, Sfp inh 12% and ALDH1A1 inh 16%.
Screening CCN(CC(=O)Nc1ccc(NC(C)=O)cc1)C(=O)c1ccccc1SCc1c(C)noc1C returned PLK1 PBD block -7%.
`CCn1c(=S)[nH]c2nc3c(cc2c1=O)CCCC3` gave VP16 counter inconclusive, PLK1 PBD block -1%, RORgamma inh 1.6µM*, Sfp inh 21% and ALDH1A1 inh 12%.
`Cn1cc(CN2CCc3ccccc3C2)c2ccccc21` gave VP16 counter 0%, PLK1 PBD block -4%, RORgamma inh 19%, Sfp inh -13% and ALDH1A1 inh 14µM*.
CCOC(=O)c1[nH]nc(-c2cc(CC)c(O)cc2O)c1-c1cscn1 was read as VP16 counter 13µM*, PLK1 PBD block 1%, RORgamma inh inconclusive, Sfp inh -12% and ALDH1A1 inh 8.9µM*.
For O=C(O)CCCN1C(=O)C(=O)/C(=C(/O)c2ccccc2)C1/C=C/c1ccccc1 (centres undefined) the results were VP16 counter 0%, PLK1 PBD block 13µM*, RORgamma inh -17%, Sfp inh 8% and ALDH1A1 inh 11%.
COc1ccc(CN(C)C(=S)Nc2ccc(Cl)cc2)cc1 was read as VP16 counter inconclusive, PLK1 PBD block -20%, RORgamma inh 10µM*, Sfp inh 19% and ALDH1A1 inh -10%.
Screening CCOC(=O)/C=C/C(=O)OCC(=O)Nc1ccc(Cl)cc1Cl returned VP16 counter 22%, PLK1 PBD block inconclusive, RORgamma inh 35%, Sfp inh -4% and ALDH1A1 inh 25µM*.
For COC(=O)c1[nH]c2ccccc2c1NC(=O)c1ccccc1F the results were VP16 counter -1%, PLK1 PBD block -16%, RORgamma inh 2% and Sfp inh 21%.
For Cc1ccc(S(=O)(=O)C[C@@H]2OC[C@H](C)N2S(=O)(=O)c2ccc(C)cc2)cc1 the results were PLK1 PBD block -8%.
Screening CCCCC(=O)N(C)c1c(CC)nc2c(OCC(=O)N(C)C)cccn12 returned PLK1 PBD block -7%.
For CCNc1ncc2nc(-c3ccc(Cl)cc3)c(=O)n(Cc3cccc(OC)c3)c2n1 the results were VP16 counter 8%, RORgamma inh -3%, Sfp inh -1% and ALDH1A1 inh 2%.
Screening O=C(CSc1nnc(SCc2ccccc2)s1)N/N=C/C=C/c1ccccc1[N+](=O)[O-] returned VP16 counter inconclusive, PLK1 PBD block -16%, RORgamma inh inconclusive, Sfp inh 15% and ALDH1A1 inh -15%.
Screening CC(=O)[C@]1(O)Cc2c(O)c3c(c(O)c2[C@@H](O[C@H]2C[C@H](N)[C@H](O)[C@H](C)O2)C1)C(=O)c1ccccc1C3=O returned VP16 counter -68%, PLK1 PBD block 5.3µM*, RORgamma inh inconclusive, Sfp inh -21% and ALDH1A1 inh inconclusive.
For O=C(CCN1C(=O)c2ccccc2C1=O)Nc1ccc(-c2nc3ccccc3s2)cc1 the results were VP16 counter -13%, PLK1 PBD block -8%, RORgamma inh -3%, Sfp inh 4% and ALDH1A1 inh 2%.
Screening C[C@@H]1CN([C@H](C)CO)C(=O)c2cc(-c3ccc(C(=O)N(C)C)cc3)cnc2O[C@@H]1CN(C)C(=O)c1cccnc1 returned PLK1 PBD block -10%.
